Data on seven compounds can be found in PubChem BioAssay AID753 (Emory University Molecular Libraries Screening Center, 2007).

Some of the results follow. Inconclusive results are not listed. Activity calls are given as the source filed them.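 Rule for the calls: active = percent of control activity at or below 60%; inconclusive = HPLC trace unusable from injection failure or solvent front hiding peaks; inactive = the rest, plus ubiquitin peak ratio over a set limit.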

The target in this experiment is Ubiquitin carboxyl-terminal hydrolase BAP1 (Homo sapiens) (UniProt Q92560). As to the kind of experiment: BAP1 ubiquitin ester hydrolysis inhibition – biochemical, Ub-ethyl ester substrate, HPLC readout, orthogonal assay, confirmation (AID 753). The settings on record: purified BAP1, Ub-ethyl ester hydrolysis; at 20 µM, stronger effect = lower value.
Chain of Ubiquitin carboxyl-terminal hydrolase BAP1 (Homo sapiens) (Q92560 whole entry, looked up): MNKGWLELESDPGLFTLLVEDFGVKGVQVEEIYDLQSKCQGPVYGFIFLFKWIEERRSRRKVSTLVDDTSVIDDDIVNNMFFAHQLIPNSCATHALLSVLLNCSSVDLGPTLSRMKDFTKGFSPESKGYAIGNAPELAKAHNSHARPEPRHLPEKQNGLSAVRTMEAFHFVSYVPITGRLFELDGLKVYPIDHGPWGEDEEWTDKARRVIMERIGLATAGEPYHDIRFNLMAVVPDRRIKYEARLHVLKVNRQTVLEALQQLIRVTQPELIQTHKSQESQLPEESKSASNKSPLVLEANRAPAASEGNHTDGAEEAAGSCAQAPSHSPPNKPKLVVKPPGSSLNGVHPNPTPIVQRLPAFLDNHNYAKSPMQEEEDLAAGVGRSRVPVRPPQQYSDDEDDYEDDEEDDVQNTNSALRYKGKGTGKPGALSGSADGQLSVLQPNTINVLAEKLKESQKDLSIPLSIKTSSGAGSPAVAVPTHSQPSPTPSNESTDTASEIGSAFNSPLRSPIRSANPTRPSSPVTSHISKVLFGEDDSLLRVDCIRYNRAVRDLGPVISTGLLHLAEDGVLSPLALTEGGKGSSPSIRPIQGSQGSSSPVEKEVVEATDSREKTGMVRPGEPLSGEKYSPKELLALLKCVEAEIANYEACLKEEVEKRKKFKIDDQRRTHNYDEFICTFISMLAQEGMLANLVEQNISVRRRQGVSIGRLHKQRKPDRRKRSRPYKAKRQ
With `O=c1c2ccccc2nc(CSc2nnnn2-c2ccccc2)n1-c1ccccc1`, the % of control activity was 83.3% (inactive).
For the compound `N#Cc1c(/N=C/N2CCCC2)oc(-c2ccccc2)c1-c1ccccc1`, the % of control activity is 111% (inactive).
On the same count and under the same terms, then `Fc1ccc2nc(Nc3nc4c(s3)CCCC4)sc2c1`, with 142% (inactive); and `Fc1ccc(-c2ccc(-c3nn4c(-c5ccco5)nnc4s3)o2)cc1`, with 106% (inactive); and `CCC(c1nnnn1C1CCCC1)N(Cc1cccs1)Cc1cc2cccc(C)c2[nH]c1=O` (configuration not stated), with 99.7% (inactive).
Regarding `CCOc1ccc(CN(Cc2ccco2)C(c2cccs2)c2nnnn2C(C)(C)C)cc1` (configuration not stated), the compound was classed as inactive.
On to `C=CCn1c2ccccc2c2nnc(SC(CC)C(=O)Nc3nc(C)c(C(=O)OCC)s3)nc21` (configuration not stated), for which the % of control activity is 73.6% (inactive).
